# What was measured:
# Experiment in all cases: PBM binding z-score (relative to random genomic background probes); higher = stronger binding; sequences stand for … in GC…GCGATTGACAGCGTAGAATGAAGG
# [1] = tested on: FXR:RXRa (NR concentration 270 nM, RXRa partner concentration 90 nM)
# Outline: (§1)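 Binding buffer was PBS pH 7.4 with 2% milk, 0.02% Triton X-100, 1 mM DTT, 0.2 mg/mL BSA and 0.4 mg/ml salmon testes DNA. In it, ligand-free nuclear receptor dimers were incubated 1 h on custom Agilent 4×180K protein-binding microarrays carrying double-stranded probes. Antibodies against each partner (one per run) detected binding, and z-scores were calculated against random background probes after regression normalization of scanned fluorescence.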
# [2] = tested on: LXRa:RXRa (NR concentration 270 nM, RXRa partner concentration 90 nM)
# Outline: as §1
# [3] = tested on: LXRa homodimer (NR concentration 270 nM)
# Outline: as §1
# [4] = tested on: LXRb:RXRa (NR concentration 270 nM, RXRa partner concentration 90 nM)
# Outline: as §1
# [5] = tested on: LXRb homodimer (NR concentration 270 nM)
# Outline: as §1
# [6] = tested on: PPARa:RXRa (NR concentration 270 nM, RXRa partner concentration 90 nM)
# Outline: as §1
# [7] = tested on: PPARg:RXRa (NR concentration 180 nM, RXRa partner concentration 90 nM)
# Outline: as §1
# [8] = tested on: PPARg:RXRa 270nM:90nM, anti-RXR (NR concentration 270 nM, RXRa partner concentration 90 nM)
# Outline: as §1
# [9] = tested on: PPARg:RXRa 30nM:10nM, anti-RXR (NR concentration 30 nM, RXRa partner concentration 10 nM)
# Outline: as §1
# [10] = tested on: PPARg:RXRa 90nM:30nM, anti-RXR (NR concentration 90 nM, RXRa partner concentration 30 nM)
# Outline: as §1
# [11] = tested on: PPARg:RXRa DBDmut IVT, anti-RXR (DBD mutation: RXRa K156A/R161A, NR concentration 270 nM, RXRa partner concentration 90 nM)
# Outline: as §1
# [12] = tested on: PPARg:RXRa IVT, anti-PPARg (NR concentration 270 nM, RXRa partner concentration 90 nM)
# Outline: as §1
# [13] = tested on: PPARg DBDmut:RXRa IVT, anti-PPARg (DBD mutation: PPARg1 K132A/R137A, NR concentration 270 nM, RXRa partner concentration 90 nM)
# Outline: as §1
# [14] = tested on: PPARg DBDmut IVT, anti-PPARg (DBD mutation: PPARg1 K132A/R137A, NR concentration 270 nM)
# Outline: as §1
# [15] = tested on: PPARg homodimer (NR concentration 180 nM)
# Outline: as §1
# [16] = tested on: PXR:RXRa (NR concentration 270 nM, RXRa partner concentration 90 nM)
# Outline: as §1
# [17] = tested on: PXR homodimer (NR concentration 270 nM)
# Outline: as §1
# [18] = tested on: RARa:RXR (NR concentration 270 nM, RXRa partner concentration 90 nM)
# Outline: as §1
# [19] = tested on: RARa homodimer (NR concentration 270 nM)
# Outline: as §1
# [20] = tested on: RARb:RXRa (NR concentration 270 nM, RXRa partner concentration 90 nM)
# Outline: as §1
Sequence,PBM binding z-score [1],PBM binding z-score [2],PBM binding z-score [3],PBM binding z-score [4],PBM binding z-score [5],PBM binding z-score [6],PBM binding z-score [7],PBM binding z-score [8],PBM binding z-score [9],PBM binding z-score [10],PBM binding z-score [11],PBM binding z-score [12],PBM binding z-score [13],PBM binding z-score [14],PBM binding z-score [15],PBM binding z-score [16],PBM binding z-score [17],PBM binding z-score [18],PBM binding z-score [19],PBM binding z-score [20]
CATAGAGGGTCAGCTAGGCCAGAGTAGGGACGGC,3.11,2.04,-0.237,1.37,0.495,3.45,2.23,2.06,0.47,1.23,1.42,2.21,0.395,0.25,1.26,1.2,-0.122,1.9,-0.0533,3.82
GGAACGAGGGCATTCGCGTTGATAGCATGGCGAT,0.794,1.04,-0.65,0.18,-0.618,1.5,0.776,0.655,-0.361,0.136,2.08,1.86,-0.525,-0.616,-0.126,0.744,-0.0684,0.449,-0.431,1.71
ACTTACGGGTCAACGAGGATATAGCACGCGTATA,6.53,4.05,0.457,3.61,0.828,5.43,5,5.19,2.12,3.85,3.44,3.76,1.49,1.58,2.26,3.34,0.678,4.19,1.35,3.88
ATACCAAGATGATCGTGAGGTCGTTGATACTAAC,1.11,0.576,0.456,0.892,0.0732,0.598,0.48,-0.158,0.129,-0.00184,0.165,0.114,0.181,0.947,0.378,1.67,1.32,1.35,0.361,0.547
TTACCAAGGTGAAAGGTCTTTGATGCACGCCTTG,1.27,1.01,-0.494,1.07,-0.549,3.54,5.56,6.21,4.99,6.07,2.19,4.37,0.282,0.356,1.16,1.19,-0.419,1.96,0.0646,1.96
TCATATAGGTAATACAGGTGAAAGTCGGCATCTA,1.2,1.54,0.569,1.2,0.365,2.06,1.67,2.61,4.12,3.5,4.2,3.48,1.31,1.86,1.33,0.888,0.728,1.34,1.98,0.83
TCGAGTAGGTTAGGGCCATTCAGAATGGCGTCGA,0.218,-0.0329,-0.658,-0.207,-1.05,0.58,0.0561,0.722,0.497,0.65,1.63,0.942,-0.334,0.0284,-0.315,0.054,-0.626,-0.18,-0.395,0.699
CCTAGTTGGTCAGGAGGTAACACACCGGATATGA,0.273,0.0725,0.325,0.204,-0.0466,0.433,0.902,1.08,0.0146,0.419,0.719,1.36,0.594,0.266,1.37,0.0397,0.446,0.422,1.49,0.781
TAGCCTAGGTCACTCAGGGGCCAGTATAGAAAGC,3.32,2.18,-0.258,2,-0.123,3.18,2.64,2.29,0.26,1.24,1.65,3.3,0.795,0.141,1.5,1.73,-0.391,3.07,-0.348,3.99
TCTTGTAGATCAAGCAGGTCAAGAAAGCCTGAGT,0.916,1.2,0.357,1.67,-0.193,2.29,0.0976,1.6,2.11,2.16,1.73,1.75,0.414,-0.0194,0.82,1.7,0.497,1.91,0.192,1.79
TCTAGTTGGTCAAAGGGCACACACTCGAAATGCG,1.38,1.56,0.344,1.48,0.0761,4.28,8.25,7.85,7.7,8.57,2.22,3.89,0.5,0.679,1.73,1.7,0.178,2.72,0.588,2.6
ACTAGCAGGCCAAGGGTCACTGAAGATTAGTCCG,3.07,2.89,0.0691,2.66,-0.585,4.73,8.44,7.62,6.5,8.43,1.21,4.08,0.528,0.377,5.87,3.39,-0.283,4.86,0.818,3.76
GGAACGAGGGCATTGGAGTTGATAGCATGGCGAT,0.624,1.25,-0.304,-0.0971,-0.75,1.36,0.831,0.611,-0.313,-0.0775,3.13,1.96,-0.193,-0.133,0.272,2.48,0.836,0.409,-0.598,1.72
CGATCTAGGTCATCCAGGACAGTGAATACATTGA,4.46,2.5,0.582,2.09,0.272,4.82,7.36,6.3,3.7,5.8,7.91,8.21,6.15,1.47,2.27,2.13,1.59,2.41,0.582,3.89
